Drawing on PubChem BioAssay (NCATS), this text covers Potency for 33 molecules.

Results filed as inconclusive are left out. Active and inactive are the calls of the source. Unless noted, calls come from the whole dose curve; as a rule, active = well fitted curve in the direction sought with a large enough effect; inconclusive = small, poorly fitted or top-dose-only effect, or another doubt; inactive = no such curve, though single readings can be large; an effect the other way counts as inactive or inconclusive.

Experiment [1] in a line: qHTS for Inhibitors of the Aldehyde Dehydrogenase Family (ALDH1A2, ALDH1A3, ALDH2, ALDH3A1) (AID 2061307). For Potency: test system not described further here. Note: nearly all actives have a fitted effect of over 50% in size. The conditions noted are these: ALDH inhibition qHTS; series mostly up to 50.3 µM. (In general: qHTS replaces the single test concentration by a dilution series.)
For experiment [2], the target named is Aldehyde dehydrogenase, mitochondrial (Homo sapiens) (UniProt P05091). Description: qHTS for Inhibitors of the Aldehyde Dehydrogenase Family (ALDH2) Primary screen (AID 2061308). Note: nearly all actives have a fitted effect of over 55% in size. Particulars: ALDH2 enzyme inhibition qHTS, 1536-well; series mostly up to 56 µM.
The target in experiment [3] is Retinal dehydrogenase 2 (Homo sapiens) (UniProt O94788). Description: qHTS for Inhibitors of the Aldehyde Dehydrogenase Family (ALDH1A2) Confirmation screens (AID 2061314). Note: nearly all actives have a fitted effect of over 65% in size. Particulars: ALDH1A2 enzyme inhibition qHTS confirmation; series mostly up to 45.9 µM.
Experiment [4] has as its target Retinaldehyde dehydrogenase 3 (Homo sapiens) (UniProt P47895). Description: qHTS for Inhibitors of the Aldehyde Dehydrogenase Family (ALDH1A3) Primary screen (AID 2061315). Particulars: ALDH inhibition qHTS; series mostly up to 56 µM.
Experiment [5] is described as follows: BET inhibitor-based combinations targeting novel dependencies in MECOM-rearranged (r) AML: SET-2 cell line (AID 2202231). Note: nearly all actives have a fitted effect of over 35% in size. Particulars: SET-2 AML cells viability, CellTiter-Glo luminescence, 48 h; viability: active compounds read low, concentration not given here. Summed up: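 Viability of cells (500 per well) is scored by luminescent CellTiter-Glo at 48 hr post-dosing. Eleven-point titrations are normalized to DMSO and empty controls and reduced to AUC values.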
A general note: In ATP-based viability assays light output follows the ATP content of the culture.

A short description of experiment [6]: BET inhibitor-based combinations targeting novel dependencies in MECOM-rearranged (r) AML: MV-4-11 cell line (AID 2202233). Note: nearly all actives have a fitted effect of over 45% in size. The conditions noted are these: MV-4-11 AML viability, CellTiter-Glo luminescence, 48 h; series mostly up to 46 µM. Summed up: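 Using pin-tool transfer, drugs were added in 11 doses to cells (500/well), incubated 48 hr, and assessed with CellTiter-Glo. Z-AUC is a mean-centring transformation applied separately to each screened line.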

Experiment [7] deals with Retinaldehyde dehydrogenase 3 (Homo sapiens) (UniProt P47895). Description: qHTS for Inhibitors of the Aldehyde Dehydrogenase Family (ALDH1A3) Validation screen (AID 2061312). Note: nearly all actives have a fitted effect of over 45% in size. The conditions noted are these: ALDH1A3 enzyme inhibition qHTS validation, fluorescence; series mostly up to 84.7 µM.
For experiment [8], the target named is Aldehyde dehydrogenase, mitochondrial (Homo sapiens) (UniProt P05091). The experiment in a line: qHTS for Inhibitors of the Aldehyde Dehydrogenase Family (ALDH2) Confirmatory screens (AID 2061303; active = well fitted inhibition curve with a large enough effect; title and protocol of this record describe different tests; note: nearly all actives have a fitted effect of over 45% in size). The conditions noted are these: ALDH inhibition qHTS; series mostly up to 45.4 µM.
The target of experiment [9] is Aldehyde dehydrogenase 1A1 (Homo sapiens) (UniProt P00352). Description: qHTS for Inhibitors of the Aldehyde Dehydrogenase Family (ALDH1A1) Confirmatory screens (AID 2061316). Note: nearly all actives have a fitted effect of over 65% in size. The conditions noted are these: ALDH inhibition qHTS; series mostly up to 47.3 µM.
Experiment [10] deals with Retinaldehyde dehydrogenase 3 (Homo sapiens) (UniProt P47895). The experiment in a line: qHTS for Inhibitors of the Aldehyde Dehydrogenase Family (ALDH1A3) Confirmatory screens (AID 2061311). Note: nearly all actives have a fitted effect of over 60% in size. Particulars: ALDH inhibition qHTS; series mostly up to 46 µM.
Potency is the fitted concentration of half-maximal effect.

With `O=C(c1c(F)ccc(NS(=O)(=O)N2CC[C@@H](F)C2)c1F)c1c[nH]c2ncc(-c3cnc(C4CC4)nc3)cc12`, the Potency was 22.4 µM (active) in [1], 16.6 µM (active) in [5] and 18.6 µM (active) in [6]. In addition, the Potency entry in experiment [2], in experiment [3] and in [4] was “inactive” in each case.
Regarding `COc1cc(Br)c(Nc2nc(-c3c(C)nc4ncccn34)cs2)c(Br)c1`, the Potency result in experiment [2], in experiment [7] and in [4] was “inactive” each time.
As for `N#Cc1c(-c2ccc(Cl)c([N+](=O)[O-])c2)no[n+]1[O-]`, the Potency in experiment [8] is 2.83 µM (active); in [2], 0.398 µM (active); in experiment [3], 2.83 µM (active); in experiment [9], 7.98 µM (active). The Potency entry in experiment [4] was “inactive”.
Consider `O=[N+]([O-])c1cc(Cl)ccc1S(=O)(=O)N1CCN(Cc2ccccc2)CC1`, for which the Potency result in experiment [2], in [7] and in [4] was “inactive” throughout.
For the molecule `CCCC(N[C@@H](C)C(=O)N1[C@H](C(=O)O)C[C@@H]2CCCC[C@@H]21)C(=O)OCC` (some centres undefined), the Potency result in [2], in [7] and in experiment [4] was “inactive” in each case.
For `OC[C@H]1O[C@@H](OC/C=C/c2ccc(O)cc2)[C@H](O)[C@@H](O)[C@@H]1O`, in [2], the Potency entry is “inactive”.
As for `COc1ccc(C2Nc3ccccc3C(=O)N2Cc2ccccc2)cc1COc1ccc(F)cc1` (centres undefined), the Potency result in experiment [8], in [2], in experiment [4] and in experiment [9] was “inactive” in each case. In experiment [3], the Potency was 15.9 µM (active).
For `COC(=O)c1c(C)cc(OC(=O)c2c(C)cc(OC)cc2OC)cc1O[C@@H]1O[C@H](CO)[C@@H](O)[C@H](O)[C@H]1O`, the Potency entry in [8], in [2] and in experiment [4] was “inactive” throughout.
For `COc1c(C(C)C)c(O)c(O)c2c1C(OC)[C@H]1OC(=O)[C@@]23CCCC(C)(C)[C@H]13` (some centres undefined), the Potency result in experiment [1] was “inactive”. The results for the Potency in experiment [10], in experiment [3] and in [4] were 6.97 µM (active), 15.6 µM (active) and 2.82 µM (active), respectively.
Regarding `CN(CCCNC(=O)c1ccc2nc3c(c(Cl)c2c1)CCCC3)Cc1ccccc1`, the Potency entry in experiment [2], in [7] and in experiment [4] was “inactive” each time. Further, the Potency in [10] is 8.96 µM (active); in [3], 7.12 µM (active); in experiment [9], 8.96 µM (active).
As to `O=C(/C=C/c1cccnc1)Nc1cccc([S+](=O)([O-])Nc2ccccc2F)c1`, the Potency result in [8], in experiment [2], in [4] and in [9] was “inactive” each time. For the same molecule, the Potency in [3] was 11.3 µM (active).
`O=C(OCC#CCSc1nnc(-c2cccc3ccccc23)o1)C1CC1`: the Potency entry in experiment [8], in experiment [2] and in experiment [4] was “inactive” each time.
`C=C1C(=O)OC[C@@H]1C/C=C(\C)CC1CC(C)C(=O)O1` (some centres undefined): the Potency entry in [2] is “inactive”.
For the molecule `Cc1c(C(=O)OCC2CCCO2)[nH]c2c1C(=O)CCC2` (centres undefined), the Potency entry in experiment [8], in experiment [2] and in experiment [4] was “inactive” each time. Besides, the Potency in [3] is 28.3 µM (active); in experiment [9], 3.18 µM (active).
Consider `Cc1cccc(C#Cc2cc(F)cc(C#N)c2)n1`, for which the Potency result in experiment [2] was “inactive”. Moreover, the Potency in experiment [7] was 5.62 µM (active).
On to `Nc1cccc(CNC(=O)c2ccc(Oc3ccc(OCc4cccc(F)c4)cc3)nc2)c1`, for which the Potency entry in experiment [8], in experiment [7], in [3] and in experiment [4] was “inactive” throughout.
As for `O=C(O)/C=C/c1cc2c(cc1O[C@@H]1O[C@H](CO)[C@@H](O)[C@H](O)[C@H]1O)OCO2`, the Potency result in experiment [2] was “inactive”.
The same measure, in the same setting: with `C[C@@H]1O[C@@H](O[C@H]2[C@H](O[C@H]3[C@H](O[C@H]4CC[C@@]5(C)C(CC[C@]6(C)C5CC=C5[C@@H]7CC(C)(C(=O)O)C[C@@H](O)[C@]7(C)CC[C@]56C)[C@@]4(C)CO)O[C@H](C(=O)O)[C@@H](O)[C@@H]3O)O[C@H](CO)[C@H](O)[C@@H]2O)[C@H](O)[C@H](O)[C@H]1O` (some centres undefined) the entry was “inactive”.
Regarding `COc1ccc2c(OC)c3ccoc3nc2c1OC`, the Potency is 28.2 µM (active) in [1], 4 µM (active) in experiment [10], 0.896 µM (active) in experiment [3] and 2.83 µM (active) in experiment [9]. For the same molecule, the Potency entry in experiment [2] was “inactive”.
Regarding `COc1cc(/C=C/C(=O)O[C@H]2[C@@H]3C=CO[C@@H](O[C@@H]4O[C@H](CO)[C@@H](O)[C@H](O)[C@H]4O)[C@@H]3[C@@]3(CO)O[C@@H]23)ccc1O`, the Potency entry in experiment [2] was “inactive”.
With `CC[C@H]1OC(=O)C[C@@H](O)[C@H](C)[C@@H](O[C@@H]2O[C@H](C)[C@@H](O)[C@H](N(C)C)[C@H]2O)[C@@H](CCN2C[C@H](C)C[C@H](C)C2)C[C@@H](C)C(=O)/C=C/C(C)=C/[C@@H]1CO[C@@H]1O[C@H](C)[C@@H](O)[C@@H](OC)[C@H]1OC`, the Potency result in [2], in experiment [7] and in experiment [4] was “inactive” throughout.
In the case of `O=C1c2ccccc2NC(c2ccc(-c3ccc(-c4ccccc4)cc3)o2)N1O` (centres undefined), the Potency in experiment [8] is 3.57 µM (active); in experiment [2], 1.58 µM (active); in [3], 5.65 µM (active); in experiment [9], 4 µM (active). For the same molecule, the Potency result in [4] is “inactive”.
For `O=C1c2cccc3cccc(c23)C(=O)N1CCN1CCN(S(=O)(=O)c2cccc([N+](=O)[O-])c2)CC1`, the Potency entry in [8], in experiment [10], in experiment [3] and in experiment [9] was “inactive” in each case.
Consider `Cc1ccc(OCCn2c(CCNC(=O)c3cccc(N)c3)nc3ccccc32)cc1`, for which the Potency result in [8], in experiment [2], in experiment [3], in [4] and in experiment [9] was “inactive” in each case.
`C=C[C@H]1C(O[C@@H]2O[C@H](CO)[C@@H](O)[C@H](O)[C@H]2O)OC=C2C(=O)N3CCc4c([nH]c5ccccc45)C3CC21` (some centres undefined): the Potency result in experiment [2] is “inactive”.
With `Clc1nc(CN2CCOCC2)nc2sc3c(c12)CCCC3`, the Potency in experiment [8] is 4 µM (active). For the same molecule, the Potency result in experiment [2] and in [4] was “inactive” in each case.
As for `N#Cc1nc2c(nc1C#N)-c1ccccc1C2=O`, the Potency in [8] is 10 µM (active). The Potency result in [10] and in experiment [9] was “inactive” each time.
On to `[O-][n+]1onc(-c2ccccc2)c1/C=N/O`, for which the Potency entry in [8], in [2], in [3], in experiment [4] and in [9] was “inactive” each time.
Turning to `Cc1ccc(CNc2ccc(N3CCN(C(=O)OC(C)(C)C)CC3)cc2)cc1`, the Potency entry in experiment [8], in experiment [2] and in experiment [4] was “inactive” each time.
For `C=CC1C(OC2OC(CO)C(O)C(O)C2O)OC=C(C(=O)OC)C1CC1CC(=O)CC(CCc2ccc(O)cc2)O1` (centres undefined), in experiment [2], the Potency entry was “inactive”.
Consider `Cc1nc(C(=O)N2CCC[C@H]2Cc2nnc(-c3ccccc3)o2)c(-c2ccccc2F)s1`, for which the Potency result in experiment [2], in experiment [7] and in experiment [4] was “inactive” in each case.
Regarding `Cc1ccc2nc3sc(C(=O)NC4CCCC4)cc3cc2c1`, the Potency result in experiment [8], in [2] and in experiment [4] was “inactive” throughout.
As to `COCCN1CCC(C(=O)NO)(S(=O)(=O)c2ccc(Oc3ccc(OC(F)(F)F)cc3)cc2)CC1`, the Potency result in [2], in experiment [7] and in experiment [4] was “inactive” in each case.
